Compound activity as filed in PubChem BioAssay.
Mtb bLac sens: beta-lactam sensitization of Mtb H37Rv | M. tuberculosis H37Rv growth with meropenem, percent inhibition | inhibition, % at 25 µM | 330,000 tested, 0.27% active | AID 434955; call rule not given here;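 further: growth measured after seven days incubation then overnight dye step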
Mtb hypoxia inh: inhibitors of hypoxia-regulated fluorescent reporter in Mycobacterium tuberculosis. M. tuberculosis hypoxia-regulated fluorescent reporter, fluorescence. fluorescence inhibition, % (no concentration beside the values). 300,000 tested, 0.1% active. AID 1159583; in the data active means fluorescence inhibition mostly above about 23%, no sharp cut-off; inactive means mostly below about 17%
GDH-TPI counter-1: inhibits GDH-TPI coupling enzymes, artifact for Mtb FBA screen; GDH-TPI coupled enzyme counterscreen, NADH absorbance; inhibition, % at 4.8 µM; 360,000 tested, 1.2% active; in the data active means inhibition above about 30%
FBA Mtb inh: inhibits M. tuberculosis FBA enzyme; 360,000 tested, 2.3% active; inhibition, % at 1 µM; purified M. tuberculosis FBA, fluorescence read-out
Target sequence (P9WQA3 whole entry, looked up): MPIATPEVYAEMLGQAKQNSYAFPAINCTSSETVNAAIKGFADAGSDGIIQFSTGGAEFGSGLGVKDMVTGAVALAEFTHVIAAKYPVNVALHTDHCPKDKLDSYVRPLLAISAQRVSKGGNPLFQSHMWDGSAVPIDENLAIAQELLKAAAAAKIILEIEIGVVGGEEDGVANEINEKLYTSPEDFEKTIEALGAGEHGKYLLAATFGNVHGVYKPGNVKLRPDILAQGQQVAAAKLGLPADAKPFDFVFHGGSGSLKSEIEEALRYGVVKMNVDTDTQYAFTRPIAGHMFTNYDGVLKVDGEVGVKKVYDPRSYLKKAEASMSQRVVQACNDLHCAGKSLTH
DUSP3 inh: blocks human VHR1 dual specificity phosphatase; inhibition, % at 13.3 µM; AID 1654; 290,000 tested, 0.52% active; P51452; recombinant VHR phosphatase, pNPP absorbance; in the data active means inhibition above about 50%
Mtb FBA inh conf: confirmation of M. tuberculosis fructose-bisphosphate aldolase inhibitors; shares compounds with FBA Mtb inh; purified M. tuberculosis FBA, fluorescence read-out; inhibition, % at 1 µM; 5,600 tested, 78% active; AID 651616
GDH-TPI counter-2: counter-screen for M. tuberculosis FBA inhibitors: GDH-TPI coupled enzyme inhibition | shares compounds with FBA Mtb inh | GDH-TPI coupled enzyme counterscreen, fluorescence | inhibition, % at 1 µM | 5,600 tested, 81% active | AID 652141; in the data active means inhibition above about 10%
Each line names hits and unclear results; the compound was inactive in the other large screens (follow-up assays come after a bar, where shown). The list is not random: actives were taken first. Their share in the collection is about 3.6%. Unless noted, no stated cut-off is given here; in the data, active means inhibition above about 27%; inactive means the rest.

O=C(NCc1ccccc1)C1=CC(c2ccc3c(c2)OCO3)CC(OCc2ccc(CO)cc2)O1 (stereo unspecified)	none (no result: Mtb bLac sens, GDH-TPI counter-1, FBA Mtb inh, DUSP3 inh)
O=C(N/N=C/c1ccc(O)c(O)c1)c1ccc(-n2cnnn2)cc1	FBA Mtb inh 52 (no result: Mtb hypoxia inh, DUSP3 inh) | Mtb FBA inh conf 52 | GDH-TPI counter-2 52
CCOC(=O)COc1nc2c(c(-c3ccco3)c1C#N)CCc1ccccc1-2	FBA Mtb inh 30 | Mtb FBA inh conf inactive | GDH-TPI counter-2 14
COc1ccc2cc(C(=O)C3CCCN(C(=O)c4snnc4C)C3)ccc2c1 (stereo unspecified)	FBA Mtb inh 108.3 | Mtb FBA inh conf 136.0 | GDH-TPI counter-2 116.7
CCN1CCN(C(=O)c2cc3cc(F)ccc3[nH]2)CC1	FBA Mtb inh 82 | Mtb FBA inh conf 148 | GDH-TPI counter-2 96
COc1cccc(CNC(=O)c2ccccc2N)c1	FBA Mtb inh 63.3 (no result: Mtb hypoxia inh) | Mtb FBA inh conf 59.5 | GDH-TPI counter-2 54.1
CC(C)Cn1c(-c2cccs2)nc2ccccc21	FBA Mtb inh 51 | Mtb FBA inh conf active | GDH-TPI counter-2 152
COC(=O)C1=C(c2ccc3ccccc3c2)CC2CCC1N2C(=O)N1CCCCC1 (stereo unspecified)	none (no result: Mtb bLac sens, GDH-TPI counter-1, FBA Mtb inh, DUSP3 inh)
CN(C)CCCn1c2c3ccccc3ccc2c2oc(=O)c3ccccc3c21	FBA Mtb inh 27.0 (no result: Mtb bLac sens, Mtb hypoxia inh, DUSP3 inh) | Mtb FBA inh conf active | GDH-TPI counter-2 active
O=C(O)c1cc(OCc2ccccc2)cc(OCc2ccccc2)c1	none
N#CC(=NNc1ccc(S(=O)(=O)N2CCCCCC2)cc1)C(N)=S	none (no result: Mtb bLac sens, GDH-TPI counter-1, FBA Mtb inh, DUSP3 inh)
CC(C)Oc1cccc(C(=O)C2CCCN(C(=O)c3ccccn3)C2)c1 (stereo unspecified)	none
O=C(COC(=O)c1cccc2ccccc12)NCC1CCCO1 (stereo unspecified)	FBA Mtb inh 36.4 | Mtb FBA inh conf 137.2 | GDH-TPI counter-2 119.5
COc1ccc(NC2=CC(=O)CC(C)(C)C2)cc1	none
COc1ccc(-c2cc(C(=O)N3CCN(c4ncccn4)CC3)c3ccccc3n2)cc1	FBA Mtb inh 31.5 (no result: DUSP3 inh) | Mtb FBA inh conf 149.2 | GDH-TPI counter-2 122.5
Cc1nn(-c2ccccc2)nc1C(=O)OCC(=O)N1CCC(C)CC1	FBA Mtb inh 28.4 (no result: DUSP3 inh) | Mtb FBA inh conf 94.0 | GDH-TPI counter-2 76.5
COCCNC(=O)Cc1c(C)c2c(cc(C)c3c(C)coc32)oc1=O	FBA Mtb inh 38 (no result: DUSP3 inh) | Mtb FBA inh conf 159 | GDH-TPI counter-2 125
O=C(COc1ccc2c(c1)oc(=O)c1ccccc12)NCCN1CCOCC1	FBA Mtb inh 91 | Mtb FBA inh conf 128 | GDH-TPI counter-2 105
COc1c2ccc(OCCC(C)=CC(=O)C=C(C)C)cc2nc2occc12	none (no result: Mtb bLac sens, GDH-TPI counter-1, FBA Mtb inh, DUSP3 inh)
CC(=O)NN1CCc2cc3ccc(C)cc3nc21	FBA Mtb inh 40 | Mtb FBA inh conf inactive | GDH-TPI counter-2 inactive
CCC(=O)NN=c1sc2ccccc2n1C	none (no result: Mtb bLac sens, GDH-TPI counter-1, FBA Mtb inh, DUSP3 inh)
CC(=O)Nc1ccc(S(=O)(=O)Nc2cccc(-c3cn4cccnc4n3)c2)cc1	FBA Mtb inh 64 | Mtb FBA inh conf inactive | GDH-TPI counter-2 inactive
O=C(CN1C(=O)NC2(CCCCCCC2)C1=O)N1CCN(C(=O)c2ccco2)CC1	FBA Mtb inh 42 (no result: Mtb hypoxia inh) | Mtb FBA inh conf active | GDH-TPI counter-2 161
CCn1c2ccccc2c2cc(C=NNC(=O)c3ccncc3)ccc21	none (no result: Mtb bLac sens, GDH-TPI counter-1, FBA Mtb inh, DUSP3 inh)
CN(C)CCNC(=O)c1cccc(-c2cnc3c(NC=O)cc(-c4cc(F)c(F)c(F)c4)cn23)c1	none (no result: Mtb bLac sens, Mtb hypoxia inh, DUSP3 inh)
Cc1ccc(N2C(=O)N3C(c4ccc(F)cc4)C4C(=O)N(C5CCCCC5)C(=O)C4[C@]3(C)C2=O)cc1 (stereo partly specified)	none (no result: Mtb bLac sens, GDH-TPI counter-1, FBA Mtb inh, DUSP3 inh)
Cc1ccccc1C(=O)N1CCN(c2ccc(N3CCOCC3)nn2)CC1	FBA Mtb inh 37.0 (no result: DUSP3 inh) | Mtb FBA inh conf 55.7 | GDH-TPI counter-2 42.7
CCOc1ccc(NC(=O)C(=O)NCCCn2ccnc2)cc1	FBA Mtb inh 43.6 | Mtb FBA inh conf 196.7 | GDH-TPI counter-2 164.5
COc1ccc(CC(=O)N2CCN(C(=O)Cc3ccc(OC)cc3)CC2)cc1	none (no result: Mtb hypoxia inh)
CCOC(=O)N1CCN(C(=O)c2cc3c(=O)[nH]c4ccccc4c3s2)CC1	none
CC(C)c1ccc(C(=O)Nc2ccc(CN3CCOCC3)cc2)cc1	FBA Mtb inh 69 | Mtb FBA inh conf 196 | GDH-TPI counter-2 191
Nc1nc2c(nc(Br)n2C2OC3COP(=O)(O)OC3C2O)c(=O)[nH]1 (stereo unspecified)	none (no result: Mtb bLac sens, GDH-TPI counter-1, FBA Mtb inh, DUSP3 inh)
